This is an account of results in PubChem BioAssay (Tox21).

Inconclusive results are not listed. Entries that show only a call come without a potency. Active and inactive are the calls of the source. Calls follow the shape of the full dose curve.

The first assay deals with Acetylcholinesterase (Homo sapiens) (UniProt P22303). Description: Acetylcholinesterase (AChE) small molecule antagonists: fluorescence cell-based qHTS assay (AID 1347398). Also: nearly all actives have a fitted effect of over 50% in size. The following applies: SH-SY5Y cells; Potency: AChE activity; outcome: AChE activity; series mostly up to 115 µM. The essentials: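 Using neuroblastoma SH-SY5Y cells as the enzyme source, test chemicals are preincubated 30 min at 37 C; AChE-driven acetylthiocholine cleavage is then quantified by thiocholine-dependent Thiolite Green fluorescence after 40 min at room temperature.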
Acetylcholinesterase (Homo sapiens), sequence (P22303 whole entry, looked up): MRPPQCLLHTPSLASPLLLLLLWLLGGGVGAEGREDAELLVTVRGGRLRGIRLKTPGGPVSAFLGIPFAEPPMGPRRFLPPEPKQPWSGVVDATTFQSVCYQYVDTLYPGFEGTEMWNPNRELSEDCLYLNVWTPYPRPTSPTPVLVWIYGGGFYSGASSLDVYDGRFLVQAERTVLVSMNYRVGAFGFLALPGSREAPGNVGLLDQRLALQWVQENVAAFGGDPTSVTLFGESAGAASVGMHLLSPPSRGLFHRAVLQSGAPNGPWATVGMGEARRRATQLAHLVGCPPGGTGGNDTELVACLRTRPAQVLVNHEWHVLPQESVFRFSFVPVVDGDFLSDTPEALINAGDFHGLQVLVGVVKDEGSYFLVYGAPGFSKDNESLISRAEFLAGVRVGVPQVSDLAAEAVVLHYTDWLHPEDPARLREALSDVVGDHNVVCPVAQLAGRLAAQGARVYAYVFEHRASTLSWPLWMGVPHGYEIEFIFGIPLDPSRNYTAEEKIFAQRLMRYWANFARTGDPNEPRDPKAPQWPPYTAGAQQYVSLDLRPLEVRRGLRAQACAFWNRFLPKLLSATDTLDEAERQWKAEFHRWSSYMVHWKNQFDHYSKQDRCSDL
On the technique in general: Quantitative high-throughput screening tests each substance at several concentrations.
As for `CO/N=C(/C(=O)N[C@@H]1C(=O)N2C(C(=O)[O-])=C(C[n+]3ccn4ncccc43)CS[C@H]12)c1nsc(N)n1`, the Potency result is “inactive”. Still for that read-out and setting: the same measure for `CCCCSCCCC`: “inactive”; for `Cc1ccc(C(=O)c2ccccc2)cc1`: “inactive”; for `O=Cc1c(Cl)cccc1Cl`: “inactive”.

As for `O=C=NC1CCC(CC2CCC(N=C=O)CC2)CC1` (stereo unspecified), the Potency result is “inactive”.

On to `COc1ccc(N)c(OC)c1`, for which the Potency entry was “inactive”.

For the compound `C[C@@H]1C[C@H]2[C@@H]3CCC4=CC(=O)C=C[C@]4(C)[C@@]3(F)[C@@H](O)C[C@]2(C)[C@H]1C(=O)CO`, the Potency entry is “inactive”.

Turning to `CC(C)CCCCCCOC(=O)C1CCCCC1C(=O)OCCCCCCC(C)C` (stereo unspecified), the Potency result is “inactive”. Consider `Cc1ccc(C(C)(C)C)c(O)c1`, for which the Potency entry was “inactive”. Take `O=Cc1ccc([N+](=O)[O-])cc1`: the Potency result was “inactive”.

Regarding `COC(CC(C)CCCC(C)(C)O)OC` (stereo unspecified), the Potency result was “inactive”.

Regarding `CCOC(=O)CC1(C)OCC(C)O1` (stereo unspecified), the Potency entry is “inactive”. Still for that read-out and setting: the same measure for `O=C(Nc1cccc(Cl)c1)OCC#CCCl`: “inactive”; for `CCCCCCCCCCCCCCCBr`: “inactive”; for `CCOC(=O)CN1CCCC1=O`: “inactive”. On the same count and under the same terms, the entry for `Clc1cc(Cl)nc(Cl)n1` is “inactive”.

The target is the same in a further assay. Description: Acetylcholinesterase (AChE) small molecule antagonists: enzyme-based qHTS assay with human liver microsomes (AID 1347399). Also: nearly all actives have a fitted effect of over 60% in size. Also: potency is read from the fitted curve at half-maximal effect. The following applies: Potency: qHTS inhibition; outcome: qHTS inhibition; series mostly up to 115 µM. In a few lines: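 Recombinant human AChE (50 mU/mL in the enzyme mix) and human liver microsomes (0.25 mg/mL final) were preincubated with compound and NADPH (0.25 mg/mL final) for 30 min at 37 C. Acetylthiocholine/DTNB was then added; thiocholine was read colorimetrically after 10 min at room temperature.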
Take `C/C=C/c1ccc(OCC)c(O)c1`: the Potency result was “inactive”.

Turning to `c1ccc2cc3c(ccc4ccccc43)cc2c1`, the Potency entry is “inactive”. On the same count and under the same terms, the same measure for `CC1=CC[C@H](C(C)C)C=C1`: “inactive”; for `O=C(Nc1ccc2c(c1)Cc1ccccc1-2)C(F)(F)F`: “inactive”. Regarding `CCn1cc(C(=O)O)c(=O)c2cc(F)c(N3CCN(C)CC3)cc21`, the activity change, negative = inhibition is -0.336% [at 23.6 µM] (inactive). For `Clc1ccc2c(c1)Nc1ccccc1S2`, the Potency entry is “inactive”.

Regarding `O=c1[nH]c(=O)n([C@H]2C[C@H](O)[C@@H](CO)O2)cc1Br`, the Potency entry is “inactive”. Same read-out and setting: the same measure for `C=C(C)C(=O)OCCOCCOCCOC(=O)C(=C)C`: “inactive”. Still for that read-out and setting: the entry for `Cc1ccc(S(N)(=O)=O)cc1` is “inactive”; for `O=C(c1ccccc1)c1ccccc1O` it is “inactive”. On the same count and under the same terms, the entry for `CC(C)c1cc(C(C)C)cc(C(C)C)c1` is “inactive”; for `CN(C)C=O` it is “inactive”; for `Fc1ccc(Br)cc1` it is “inactive”. On to `CCCCCC1Nc2cc(C(F)(F)F)c(S(N)(=O)=O)cc2S(=O)(=O)N1` (stereo unspecified), for which the Potency result is “inactive”. On the same count and under the same terms, the same measure for `CCCCCCCCCCCCCCCCC`: “inactive”; for `CCOC(=O)OCC`: “inactive”; for `CCOCCOCC`: “inactive”. On to `Nc1cccc2c1CN(C1CCC(=O)NC1=O)C2=O` (stereo unspecified), for which the Potency entry is “inactive”. The same measure, in the same setting: the same measure for `Cc1cc(CCCOc2c(C)cc(-c3noc(C(F)(F)F)n3)cc2C)on1`: “inactive”; for `CC(c1cc(C(C)(C)C)cc(C(C)(C)C)c1O)c1cc(C(C)(C)C)cc(C(C)(C)C)c1O`: “inactive”. As to `O=c1[nH]c2ccc(S(=O)CCN3CCC(Cc4ccc(F)cc4)CC3)cc2o1` (stereo unspecified), the Potency is 35.6 µM (active). The same measure, in the same setting: the entry for `CCCCOC(=O)c1ccccc1` is “inactive”; for `O=C(O)c1cc(Cl)cc(Cl)c1` it is “inactive”; for `COC(=O)CC(=O)C(C)(C)C` it is “inactive”. The same measure, in the same setting: the entry for `CO/N=C(/C(=O)N[C@@H]1C(=O)N2C(C(=O)[O-])=C(C[n+]3ccn4ncccc43)CS[C@H]12)c1nsc(N)n1` is “inactive”.

Consider `CCCCSCCCC`, for which the Potency result is “inactive”. In the case of `Cc1ccc(C(=O)c2ccccc2)cc1`, the Potency result is “inactive”. With `O=Cc1c(Cl)cccc1Cl`, the Potency entry was “inactive”. Still for that read-out and setting: the entry for `O=C=NC1CCC(CC2CCC(N=C=O)CC2)CC1` (stereo unspecified) is “inactive”; for `COc1ccc(N)c(OC)c1` it is “inactive”. For `C[C@@H]1C[C@H]2[C@@H]3CCC4=CC(=O)C=C[C@]4(C)[C@@]3(F)[C@@H](O)C[C@]2(C)[C@H]1C(=O)CO`, the Potency result is “inactive”. On the same count and under the same terms, the entry for `CC(C)CCCCCCOC(=O)C1CCCCC1C(=O)OCCCCCCC(C)C` (stereo unspecified) is “inactive”. Same read-out and setting: the same measure for `Cc1ccc(C(C)(C)C)c(O)c1`: “inactive”. Same read-out and setting: the same measure for `O=Cc1ccc([N+](=O)[O-])cc1`: “inactive”. In the case of `COC(CC(C)CCCC(C)(C)O)OC` (stereo unspecified), the Potency entry is “inactive”.

Take `CCOC(=O)CC1(C)OCC(C)O1` (stereo unspecified): the Potency entry is “inactive”. For `O=C(Nc1cccc(Cl)c1)OCC#CCCl`, the Potency entry was “inactive”. The same measure, in the same setting: the entry for `CCCCCCCCCCCCCCCBr` is “inactive”; for `CCOC(=O)CN1CCCC1=O` it is “inactive”.

For `Clc1cc(Cl)nc(Cl)n1`, the Potency entry was “inactive”.
